Bioassay records from PubChem BioAssay.
The list is not random: actives were taken first. Their share in the collection is about 10%.
VDR inh: vitamin D3 receptor (human) inhibition | P11473 | VDR-SRC2-3 peptide fluorescence polarization, 2 h | Potency, µM, actives largely listed as inhibitors | actives 0.93% (n = 400,000)
Target sequence (P11473 whole entry, looked up): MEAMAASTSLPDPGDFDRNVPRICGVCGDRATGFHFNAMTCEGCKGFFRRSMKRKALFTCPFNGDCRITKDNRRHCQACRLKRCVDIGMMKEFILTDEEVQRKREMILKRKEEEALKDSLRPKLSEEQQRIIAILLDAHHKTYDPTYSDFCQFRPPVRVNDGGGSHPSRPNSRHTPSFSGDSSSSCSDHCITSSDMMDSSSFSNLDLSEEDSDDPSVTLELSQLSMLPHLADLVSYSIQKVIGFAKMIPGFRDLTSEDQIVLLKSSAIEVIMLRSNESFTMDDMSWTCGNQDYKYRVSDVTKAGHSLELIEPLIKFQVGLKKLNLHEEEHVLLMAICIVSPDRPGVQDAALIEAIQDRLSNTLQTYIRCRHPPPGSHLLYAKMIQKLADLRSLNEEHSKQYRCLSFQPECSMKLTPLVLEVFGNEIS
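Fluorescence polarization assay of small-molecule disruption of VDR binding to coregulator peptide SRC2-3. Compounds and controls pin-transferred, then read after 2 h incubation at ambient room temperature.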
PLK1 PBD block: inhibitors of human PLK1 polo-box domain binding; P53350; Plk1 PBD binding of FITC phosphopeptide, fluorescence polarization; Potency, µM, hits mostly inhibitors; actives 2.8% (n = 360,000); further: series mostly up to about 57 µM; nearly all actives have a fitted effect of over 65% in size
Mm-Cpn inhibitor: inhibitors of Methanococcus maripaludis chaperonin TRiC (MmCpn); purified Mm-Cpn ATPase, ADP Transcreener TR-FRET; Potency, µM (titrated, usually from 76.9 µM), usual class: inhibitors; actives 0.031% (n = 330,000); further: nearly all actives have a fitted effect of over 80% in size
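Measured: ADP formation by purified Mm-CPN. Conditions: 25 nM protein, 10 uM ATP, Tris pH 7.4 with Mg2+, K+ and DTT, 37°C for 30 min. Detection: Transcreener HTRF after 30 min at room temperature.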
CCT modulator: cytosolic chaperonin activity modulation; purified chaperonin ATPase assay, HTRF ADP detection, 30 min; activity change, % (no concentration beside the values), hits read low; actives 0.3% (n = 360,000); in the data active means activity change below about -30%
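We incubate TRiC, 40 or 20 nM final, with library compounds at 76 uM and 10 uM ATP for 30 min at 37 °C. ADP formed is detected with Transcreener HTRF reagents after 30 min at room temperature.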
G9a block: blocks human histone lysine methyltransferase G9a | Q96KQ7 | G9a H3K9 monomethylation, AlphaScreen, 2 h | Potency, µM (titrated, usually from 102 µM), most hits filed as inhibitors | actives 8.8% (n = 350,000); further: nearly all actives have a fitted effect of over 75% in size
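AlphaScreen read-out: biotin-H3K9 peptide (500 nM) methylation by 20 nM enzyme with 20 uM SAM, 2 h at room temperature after 15 min compound preincubation; anti-monomethyl H3K9 antibody plus donor/acceptor beads, 10 min dark.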
Sfp PPTase inh: Sfp phosphopantetheinyl transferase inhibition | Biochemical Sfp PPTase activity, qHTS | Potency, µM, actives largely listed as inhibitors | actives 3.5% (n = 310,000) | AID 1490;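 further: the enzyme is Sfp with the accession as filed and its product quenches rhodamine fluorescence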
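Fluorescence-quenching assay: 15 nM Sfp-PPTase preincubated 15 min at room temperature with compound, then 5 uM rhodamine-CoA and 12.5 uM BHQ-2-labelled YbbR peptide added. Fluorescence (ex 525/em 598 nm) read at start and after 30 min; difference gives rate.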
VDR confirm: confirmation of human vitamin D receptor inhibitors; VDR-coactivator inhibition assay, qHTS confirmation; shares compounds with VDR inh; Potency, µM, usual class: inhibitors; actives 89% (n = 840)
VDR FP fluor: blocks human VDR-coactivator binding in fluorescein assay; shares compounds with VDR inh; VDR-coactivator binding, fluorescein fluorescence polarization; Potency, µM (doses to about 57.1 µM), most hits filed as inhibitors; actives 48% (n = 840); AID 602200
VDR bla reporter: inhibits human VDR in beta-lactamase reporter cells. shares compounds with VDR inh. VDR beta-lactamase reporter cells, FRET ratio; cells co-treated with VDR agonist LG190178. Potency, µM (highest dose often 46.1 µM), actives largely listed as inhibitors. actives 23% (n = 840)
VDR cytotox: cell toxicity, VDR inhibitor hit counter-screen; shares compounds with VDR inh; cytotoxicity counter-screen, cell viability, qHTS; Potency, µM (series often up to 48.3 µM), most hits filed as cytotoxic; actives 18% (n = 840); AID 602204; further: nearly all actives have a fitted effect of over 75% in size
Hits are given with their value. Unless noted, the call rests on the fitted dose curve; in most records, active means well fitted curve in the direction sought with a large enough effect; inconclusive means small, poorly fitted or top-dose-only effect, or another doubt; inactive means no such curve, though single readings can be large; an effect the other way counts as inactive or inconclusive.

For CCCOc1ccc(/C=C2/C(=O)ON=C2C)cc1OCC the results were VDR inh inconclusive, PLK1 PBD block 1.7µM, Mm-Cpn inhibitor inactive, CCT modulator inactive, G9a block 45µM, Sfp PPTase inh inconclusive, VDR confirm 13, VDR FP fluor 7.1µM, VDR bla reporter inconclusive and VDR cytotox inactive.
Screening COc1ccc(C2=NN(CC(=O)NCCCN(C)c3ccccc3)C(=O)CC2)cc1 returned VDR inh inactive and G9a block inconclusive.
For O=C(CCS(=O)(=O)c1nc(-c2cccs2)cc(C(F)(F)F)n1)Nc1ccc(F)c(Cl)c1 the results were VDR inh 22µM, G9a block inactive, VDR confirm 3.2, VDR FP fluor 3.5µM, VDR bla reporter inconclusive and VDR cytotox inconclusive.
N#C/C(=C1\C(=O)Nc2c(Cl)cc(Cl)cc21)c1nnc2n1CCCCC2 was read as VDR inh 28µM, PLK1 PBD block inconclusive, Mm-Cpn inhibitor inactive, CCT modulator inactive, G9a block inconclusive, Sfp PPTase inh inconclusive, VDR confirm 6.7, VDR FP fluor 25µM, VDR bla reporter inactive and VDR cytotox inactive.
Screening CCCCNc1nc2ccccc2c2nc(-c3ccccc3)nn12 returned VDR inh inactive and G9a block inactive.
`COc1ccc(Cl)cc1NC(=O)CSc1cn(CC(=O)N2CCCCC2)c2ccccc12` gave VDR inh inactive and G9a block inconclusive.
`COc1cccc2sc(N(Cc3cccnc3)C(=O)c3ccc4c(c3)OCCO4)nc12` gave VDR inh inactive and G9a block inactive.
`COc1ccc(CCNc2ccc(N3C(=O)CC(C)C3=O)cc2[N+](=O)[O-])cc1` (stereo not given) gave VDR inh inactive, PLK1 PBD block inactive, Mm-Cpn inhibitor inactive, CCT modulator inactive, G9a block inactive and Sfp PPTase inh inactive.
`O=C1C(C2=C(O)c3ccccc3C2=O)=Nc2ccccc21` gave VDR inh 13µM, PLK1 PBD block inconclusive, Mm-Cpn inhibitor inactive, CCT modulator inactive, Sfp PPTase inh 56µM, VDR confirm 0.75, VDR FP fluor inconclusive, VDR bla reporter inactive and VDR cytotox inconclusive.
Cc1ccc(S(=O)(=O)C(CNC(=O)C(=O)NCc2ccccc2C)c2cccs2)cc1 (stereo not given) was read as VDR inh inactive and G9a block inactive.
For COc1ccc(NC(=O)c2cc(C)nc3c2c(C)nn3-c2ccc(C)cc2)cc1OC the results were VDR inh inactive and G9a block inactive.
`CCc1ccc(NC(=O)C2CCCN(c3nn4cc(-c5ccc(OC)cc5)nc4s3)C2)cc1` (stereo not given) gave VDR inh inactive and G9a block inconclusive.
CC(C)CCC[C@@H](C)[C@@H]1CC[C@H]2C3=CC=C4CC(O)CC[C@]4(C)[C@H]3CC[C@@]21C (stereo not given in full) was read as VDR inh 28µM, Sfp PPTase inh inconclusive, VDR confirm inconclusive, VDR FP fluor inactive, VDR bla reporter inconclusive and VDR cytotox inconclusive.
For COc1ccc(Br)cc1C1NC(c2ccc3c(c2)OCO3)=CC(c2cc(Cl)ccc2O)N1 (stereo not given) the results were VDR inh 50µM, VDR confirm inconclusive, VDR FP fluor inconclusive, VDR bla reporter inconclusive and VDR cytotox inactive.
